Several values for one entry are separate records, joined by “and”; a condition that tells them apart may be missing. Equal values may be shown once. Screen size: about 330,000 compounds; about 1,900 (0.58%) were called active. Roughly 4% stayed inconclusive and do not appear here. Rule as the data show it: inconclusive = inhibition above about 70% without an active follow-up result; inactive = below that. The list is a sample of the results. Results with a measured potency or affinity are listed apart.
Assay: M. tuberculosis growth inhibition, HTS (AID 449762);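 also: bacterial growth assessed after seven days of incubation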
Conditions: M. tuberculosis H37Rv growth inhibition, 7H9 media; at 25 µM; stronger effect = higher value
In the case of O=C(CSCc1cc(=O)n2nc(C3CC3)sc2n1)Nc1ccc(F)cc1, the inhibition is reported as -2.05% (inactive).
In the case of C[C@H](NC(=O)c1nc[nH]c1C(=O)NC1CCN(C(=O)OC(C)(C)C)CC1)C(=O)OCc1ccccc1, the inhibition is reported as -4.49% (inactive).
With CC(C)(C)OC(=O)N1CCC(NC(=O)c2[nH]cnc2C(=O)N[C@@H](Cc2ccccc2)C(=O)OCc2ccccc2)CC1 the inhibition was -4.13% (inactive).
In the case of Cc1ccc(NC2CCCN(C(=O)c3cccc4nccnc34)C2)cc1C (stereo not given), the inhibition is reported as -9.4% (inactive).
In the case of NS(=O)(=O)c1ccc(-c2ccc(/C=C3\SC(=S)N(C4CCS(=O)(=O)C4)C3=O)o2)cc1 (stereo not given), the inhibition is reported as 0.18% (inactive).
For NS(=O)(=O)c1ccc(-c2ccc(C=NC3CCS(=O)(=O)C3)o2)cc1 (stereo not given), the inhibition was -12% (inactive).
In the case of O=C(CCc1nc2ccccc2c(=O)[nH]1)N1CCN(S(=O)(=O)c2cccc(F)c2)CC1, the inhibition is reported as -17.1% (inactive).
In the case of NC(=O)NC(CC(=O)NCCCc1ccccc1)c1ccc(Cl)cc1 (stereo not given), the inhibition is reported as 5.17% (inactive).
With CS(=O)(=O)c1ccc(C(=O)Nc2cc(S(C)(=O)=O)ccc2Cl)cc1 the inhibition was 2.11% (inactive).
With COc1ccc(OC)c(C2C=C(c3ccc(C)c(C)c3)Nc3nnnn32)c1 (stereo not given) the inhibition was 4.57% (inactive).
In the case of COc1ccccc1C1C=C(c2ccc(C)cc2)Nc2nnnn21 (stereo not given), the inhibition is reported as -0.45% (inactive).
With COC(=O)C(C)(C)ONC(=O)Nc1ccc(C)cc1 the inhibition was 0.62% (inactive).
In the case of COc1ccc(Cl)cc1N(CC(=O)NC(C)(C)C)S(=O)(=O)c1ccc(C)c([N+](=O)[O-])c1, the inhibition is reported as -3.67% (inactive).
In the case of CCC(CC)C(=O)Nc1nnc(SCC(=O)N2CCN(c3ccccc3OC)CC2)s1, the inhibition is reported as 4.18% (inactive).
In the case of Cc1ccc(C(=O)CC(=O)c2ccccc2)cc1, the inhibition is reported as 61.8% (inactive).
In the case of Cc1ccc(C(=O)Nc2ccccc2Sc2ccccc2)cc1, the inhibition is reported as 9.64% (inactive).
For COc1ccc(C)cc1NC(=O)c1ccc(NC(=O)CC2SC(N3CCCC3)=NC2=O)cc1 (stereo not given), the inhibition was 1.94% (inactive).
In the case of CCN(CC)CC1C(=O)N(c2ccc(OC)cc2)C1c1ccccc1 (stereo not given), the inhibition is reported as -4.16% (inactive).
For COCCn1c(=O)[nH]c2cc(C(=O)N3CCN(c4ccccc4)CC3)ccc2c1=O, the inhibition was 5.58% (inactive).
With COc1ccccc1CNC(=O)/C=C/c1ccc(Br)o1 the inhibition was 3.6% (inactive).
With CN(C)c1ccc(/C=C/c2ccc3ccccc3[n+]2C)cc1 the inhibition was 66.1% (inactive).
For Cc1cc(/C=N/O)c(C)n1-c1ccccc1, the inhibition was -2.51% (inactive).
For CC(C)[C@H](NC(=O)c1cc2cc(Cl)ccc2n1C)C(=O)N[C@@H](C(=O)O)c1ccccc1, the inhibition was -9.63% (inactive).
In the case of CCc1ccc(/C=C2/Sc3ccccc3N(CC(=O)NCCCN3CCOCC3)C2=O)cc1, the inhibition is reported as 38.4% (inactive).
With CC(C)(C)c1ccc(-c2nc(N)nc(N)n2)cc1 the inhibition was -3.01% (inactive).
For CC(C)(C)c1cc(-c2nc(N)nc(N)n2)cc(C(C)(C)C)c1, the inhibition was 9.97% (inactive).
For CCOC(=O)C1CCCc2c1[nH]c1c(C(=O)O)cccc21 (stereo not given), the inhibition was 9.6% (inactive).
With NC(=O)c1cccc2c3c([nH]c12)CCCC3 the inhibition was -3.75% (inactive).
With CCOc1ccc(CCNC(=O)C2=C(C)C(=O)OC23CCCCC3)cc1OCC the inhibition was -0.34% (inactive).
With C[C@H](CO)N1C[C@H](C)[C@@H](CN(C)C(=O)Nc2ccccc2)Oc2ccc(NC(=O)Cc3ccccc3)cc2C1=O the inhibition was 0.43% (inactive).
In the case of CCOC(=O)Cn1nc(/C=C/c2ccc(OC)cc2)ccc1=O, the inhibition is reported as -1.75% (inactive).
In the case of Cc1nn(C(C)(C)C)c(NC(=O)c2ccc(Cl)cc2)c1Br, the inhibition is reported as -3.55% (inactive).
In the case of Cc1nn(C)c(NC(=O)c2ccccc2Cl)c1Br, the inhibition is reported as -4.03% (inactive).
For COc1cc(C)ccc1OCC(=O)Nc1ccccc1N1CCOCC1, the inhibition was 0.365% (inactive).
For Cc1nnc(SCc2c(Cl)cccc2Cl)n(N)c1=O, the inhibition was -0.46% (inactive).
In the case of Cc1ccccc1CSc1nnc(C)c(=O)n1N, the inhibition is reported as 0.74% (inactive).
With O=C(CSc1nc(-c2ccco2)cc(C(F)(F)F)n1)NC1CCCC1 the inhibition was -5.38% (inactive).
With Cc1ccc(CNC(=O)CCc2c(C)nc3c(c(C)nn3-c3ccc(C)cc3)c2C)cc1 the inhibition was 0.88% (inactive).
In the case of Cc1nc2c(c(C)nn2-c2ccccc2)c(C)c1CCC(=O)Nc1ccc(CN2CCCC2)cc1, the inhibition is reported as 55.7% (inactive).
For CCN(CC)S(=O)(=O)c1ccc(C(=O)N2CCN(CCN3C(=O)c4cccc5cccc(c45)C3=O)CC2)cc1, the inhibition was -0.01% (inactive).
In the case of Cn1c(CCNC(=O)c2cccs2)nnc1SCC(=O)Nc1nc(-c2ccccc2)cs1, the inhibition is reported as -0.83% (inactive).
For Cc1cc(C)n2nc(C(=O)OCC(=O)Nc3ccc(C)c(F)c3)nc2n1, the inhibition was -2.78% (inactive).
For Cc1ccc(N/C=C/C(=O)c2sc(-c3ccccc3)nc2C)cc1, the inhibition was 11.4% (inactive).
With COc1ccc(/C=C/C(=O)c2sc(-c3ccccc3)nc2C)cc1 the inhibition was -17.3% (inactive).
With Cc1nc(-c2ccccc2)sc1C(=O)/C=C/c1ccc(Cl)cc1 the inhibition was 36.1% (inactive).
In the case of COc1ccc(NC(=O)c2sc(-c3ccccc3)nc2C)c(OC)c1, the inhibition is reported as 3.27% (inactive).
For Cc1ccc(S(=O)(=O)CCC(=O)NCc2ccco2)cc1, the inhibition was -10.5% (inactive).
For O=C(Nc1ccc(N2CCOCC2)c(Cl)c1)c1ccc(-n2cnnc2)cc1Cl, the inhibition was 2.83% (inactive).
For COc1ccc(-n2c(CNCCc3ccc(C)cc3)nc3ccccc3c2=O)cc1, the inhibition was 14.6% (inactive).
In the case of COc1ccc(CN2CCN(c3ccc(F)cc3)CC2)c(OC)c1OC, the inhibition is reported as 0.31% (inactive).
In the case of COc1ccc(CN2CCN(S(=O)(=O)c3ccc(F)cc3)CC2)c(OC)c1OC, the inhibition is reported as 9.52% (inactive).
For Cc1ccc(S(=O)(=O)N2CCOCC2)cc1NC(=O)C(c1ccc(Cl)cc1)C(C)C (stereo not given), the inhibition was -2.19% (inactive).
In the case of CCOC(=O)[C@H]1[C@H]2COc3ccc(OC)cc3[C@@H]2N2C(=O)c3ccccc3NC(=O)[C@@]12C, the inhibition is reported as 3.81% (inactive).
For Cc1cc(C)n(CCNC(=O)c2cc(COc3ccc4ncccc4c3)on2)n1, the inhibition was 4.76% (inactive).
For CC(NC(=O)c1cc(COc2ccc3ncccc3c2)on1)c1ccc(F)cc1 (stereo not given), the inhibition was 6.82% (inactive).
In the case of Cc1ccc(/C=N/NC(=O)Cc2ccc(Cl)cc2)c(O)c1, the inhibition is reported as -1.94% (inactive).
With O=C(COc1ccccc1F)Nc1ccc(S(=O)(=O)Nc2nccs2)cc1 the inhibition was 3.76% (inactive).
For O=C(C1=C[C@@H](c2ccc(C(F)(F)F)cc2)C[C@@H](OCc2ccc(CO)cc2)O1)N1CCN(Cc2ccccc2)CC1, the inhibition was 5.34% (inactive).
With Cc1ccc(C(=O)Nc2cc(C(F)(F)F)ccc2-n2cncn2)o1 the inhibition was -8.09% (inactive).
In the case of O=C(Nc1cc(C(F)(F)F)ccc1-n1cncn1)c1ccc(Br)cc1, the inhibition is reported as -2.45% (inactive).
With Cc1c(C(=O)O)oc2ccc(S(=O)(=O)NCCC3=CCCCC3)cc12 the inhibition was -7.6% (inactive).
For CC(=O)N1CCCc2cc(S(=O)(=O)NC(C(=O)NCc3ccc(C)cc3)C(C)C)ccc21 (stereo not given), the inhibition was 9.01% (inactive).
With Cc1ccc(C(=O)Cn2cncn2)cc1 the inhibition was 9.3% (inactive).
For Cn1c(O)c(/C=C2/C=CC=N2)c(=O)[nH]c1=O, the inhibition was 17.3% (inactive).
In the case of CCCCn1c(O)c(/C=C2\C=Nc3ccccc32)c(=O)[nH]c1=O, the inhibition is reported as 12.7% (inactive).
In the case of Cc1ccccc1C(=O)N1CCC(C(=O)Nc2nccs2)CC1, the inhibition is reported as -0.78% (inactive).
In the case of CC(=O)N1CCN(C(=O)CN2C(=O)NC(C)(c3ccc4ccccc4c3)C2=O)CC1 (stereo not given), the inhibition is reported as 6.21% (inactive).
For Cc1ccc(CNCC(=O)Nc2ccc(C)cc2Br)cc1, the inhibition was 2.37% (inactive).
In the case of Cc1ccc(NC(=S)Nc2cccc3cnccc23)cc1, the inhibition is reported as 1.12% (inactive).
For S=C(Nc1cccc(Cl)c1)Nc1cccc2cnccc12, the inhibition was 10% (inactive).
With CCOC(=O)c1cc(C)sc1NC(=O)CN1CCN(C(=O)c2ccco2)CC1 the inhibition was 17% (inactive).
With COC(=O)c1cc(C)sc1NC(=O)CN1CCN(C(=O)c2ccco2)CC1 the inhibition was -5.56% (inactive).
In the case of CCCn1nc(C(=O)NNC(=O)c2cc(S(=O)(=O)NC)ccc2Br)c2ccccc2c1=O, the inhibition is reported as -2.51% (inactive).
For COC(=O)c1ccc([C@H]2CC(=O)O2)cc1, the inhibition was -4.85% (inactive).
In the case of O=C(N/N=C/c1ccccn1)c1ccc(NC(=O)c2ccc(F)cc2)cc1, the inhibition is reported as 2.56% (inactive).
For O=C(CSCc1ccc([N+](=O)[O-])cc1)N/N=C/c1cccnc1, the inhibition was 3.16% (inactive).
With COc1ccc(/C=N/NC(=O)CSCc2ccc([N+](=O)[O-])cc2)cc1OC the inhibition was -9.89% (inactive).
For COc1cc(C(=O)OCC#N)ccc1OCc1c(C)noc1C, the inhibition was 9.39% (inactive).
With CCOc1cc(NCc2ccccc2)c2ncn(C(C)C)c2c1 the inhibition was 67.6% (inactive).
In the case of COc1cc(NCc2ccccc2)c2ncn(C(C)C)c2c1, the inhibition is reported as 1.58% (inactive).
For COc1ccccc1CNC(=O)C(CCSC)NS(=O)(=O)c1ccc2c(c1)oc(=O)n2C (stereo not given), the inhibition was 3.84% (inactive).
With O=C(C(=O)N1CC=C(c2ccccc2)CC1)c1c[nH]c2ccccc12 the inhibition was 5.82% (inactive).
With O=S(=O)(NCc1ccco1)c1ccc2ccccc2c1 the inhibition was 10.5% (inactive).
In the case of Cc1ncsc1CCOC(=O)c1cccc([N+](=O)[O-])c1, the inhibition is reported as 8.02% (inactive) and -15.9% (inactive).
For CC(=O)Nc1ccc(NC(=O)COc2ccc([N+](=O)[O-])cc2)cc1, the inhibition was -3.36% (inactive).
In the case of COC(=O)c1ccc(NC(=O)COc2ccc([N+](=O)[O-])cc2)cc1, the inhibition is reported as -9.31% (inactive).
In the case of Cc1ncsc1CCOC(=O)c1ccccc1, the inhibition is reported as 4.41% (inactive).
For O=C(Nc1ccc(Cl)c(S(=O)(=O)Nc2ccccc2Cl)c1)c1cccs1, the inhibition was -2.32% (inactive).
For CC(C)(C)NCCOCCOc1ccccc1-c1ccccc1, the inhibition was 5.36% (inactive).
In the case of N#Cc1ccccc1S(=O)(=O)N1CCN(C(=O)[C@H](Cc2ccccc2)NC(=O)c2ccco2)CC1, the inhibition is reported as -9.05% (inactive).

From PubChem BioAssay AID449762 (Southern Research Specialized Biocontainment Screening …, 2010)
